Measurements: PubChem BioAssay (NCATS)
Inconclusive results are not listed. A call without a number means that no potency is given here. The source made the active and inactive calls. The call rests on the fitted dose curve; in most records, active means well fitted inhibition curve with a large enough effect; inconclusive means small, poorly fitted or top-dose-only effect; inactive means flat fitted curve, though single readings scatter.

Molecular target: Ubiquitin carboxyl-terminal hydrolase 1 (Homo sapiens) (UniProt O94782)
Sequence (O94782 whole entry, looked up): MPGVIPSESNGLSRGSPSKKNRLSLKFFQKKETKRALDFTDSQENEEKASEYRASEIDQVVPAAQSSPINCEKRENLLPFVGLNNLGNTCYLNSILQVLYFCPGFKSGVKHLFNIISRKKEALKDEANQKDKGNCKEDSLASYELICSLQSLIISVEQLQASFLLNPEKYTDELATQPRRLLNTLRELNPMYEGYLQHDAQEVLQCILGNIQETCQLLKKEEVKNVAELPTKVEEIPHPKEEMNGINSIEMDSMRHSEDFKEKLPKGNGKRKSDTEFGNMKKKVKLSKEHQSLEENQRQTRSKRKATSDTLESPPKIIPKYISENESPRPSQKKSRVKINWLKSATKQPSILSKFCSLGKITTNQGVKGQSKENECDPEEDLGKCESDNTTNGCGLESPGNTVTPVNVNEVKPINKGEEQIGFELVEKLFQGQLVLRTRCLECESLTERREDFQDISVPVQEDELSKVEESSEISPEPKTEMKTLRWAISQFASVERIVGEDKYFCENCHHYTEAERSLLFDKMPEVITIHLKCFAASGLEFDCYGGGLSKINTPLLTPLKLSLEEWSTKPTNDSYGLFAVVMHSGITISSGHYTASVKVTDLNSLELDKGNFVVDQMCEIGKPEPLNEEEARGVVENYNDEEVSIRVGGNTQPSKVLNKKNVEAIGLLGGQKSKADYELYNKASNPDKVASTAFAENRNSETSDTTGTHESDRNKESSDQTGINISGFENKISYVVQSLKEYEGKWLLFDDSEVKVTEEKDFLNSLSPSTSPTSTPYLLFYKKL
Test: Inhibitors of USP1/UAF1: Pilot qHTS (AID 504865); further: nearly all actives have a fitted effect of over 35% in size
Details: purified USP1/UAF1, Ub-rhodamine cleavage fluorescence; series mostly up to 54.9 µM
From the text: Deubiquitinating enzymes (DUBs) are a class of enzymes that can cleave isopeptide bond formed between the C-terminal carboxylate of ubiquitin and a lysine side-chain amino group on the target protein. Among them, ubiquitin specific proteases (USPs) constitute the largest DUB family. Human USPs are emerging as promising targets for pharmacological intervention because of their connection to a number of human diseases, including prostate, colon and breast cancer (1, 2), pediatric acute lymphoblastic leukemia (3), and familial cylindromatosis (4). The advantage of inhibiting USPs lies in the potential specificity of therapeutic intervention that can lead to better efficacy and reduce nonspecific side effects.
In a collaboration between the University of Delaware and the NIH Chemical Genomics Center, a high-throughput screen assay was developed to screen for USP1/UAF1 inhibitors. This miniaturized assay has a fluorescent read-out and is used to screen the NIH Molecular Libraries Small Molecule Repository (MLSMR) in order to identify a small molecule that inhibits USP1.
NIH Chemical Genomics Center [NCGC]
NIH Molecular Libraries Probe Centers Network [MLPCN]
Assay Submitter (PI): Zhihao Zhuang, University of Delaware
1. Priolo, C., et al. (2006) The isopeptidase USP2a protects human prostate cancer from apoptosis. Cancer Res 66, 8625-8632
2. Popov, N., et al. (2007) The ubiquitin-specific protease USP28 is required for MYC stability. Nat Cell Biol 9, 765-774
3. De Pitta, C., et al. (2005) A leukemia-enriched cDNA microarray platform identifies new transcripts with relevance to the biology of pediatric acute lymphoblastic leukemia. Haematologica 90, 890-898
4. Kovalenko, A., et al. (2003) The tumour suppressor CYLD negatively regulates NF-kappaB signalling by deubiquitination. Nature 424, 801-805
3 microliters of reagents (buffer in columns 3 and 4 as negative control and 1nM USP1/UAF1 complex in columns 1, 2, and 5-48) are dispensed into Greiner black solid bottom 1536-well assay plates. Compounds are then transferred via Kalypsys pin tool equipped with 1536-pin array (10nl slotted pins, V&P Scientific, San Diego, CA). Following an incubation step of 15 min at room temperature, 1ul of Ub-Rho substrate (150nM final concentration) is added to initiate the reaction. The plates are immediately centrifuged at 1000 rpm for 15 seconds, and subsequently transferred to a ViewLux high-throughput CCD imager (PerkinElmer) wherein kinetic measurements of fluorescence are acquired using 480 nm excitation/540 nm emission filter set (6 reads every 60 seconds, see Table 1). All reagents are diluted in an assay buffer consisting of 50mM HEPES (pH 7.8), 0.5mM EDTA, 0.1 mg/ml BSA, 1mM TCEP, and 0.01% Tween-20.
Potency means the concentration at half of the fitted maximal effect.

Compound | Potency
COc1ccc(CNc2ccnc(-c3cccnc3)n2)c(OC)c1 | inactive
CN1CCN(c2ncnc3ccc(-c4ccoc4)cc23)CC1 | inactive
Cc1noc(C)c1-c1ccc2ncnc(Nc3ccccc3)c2c1 | inactive
O=c1c(-c2cccs2)nc2cnc(N3CCOCC3)nc2n1CCc1ccccc1 | inactive
COc1cccc(Cn2c(=O)c(CCc3ccccc3)nc3cnc(N4CCOCC4)nc32)c1 | inactive
COc1ccc2[nH]cc(CCNc3cc(-c4ccccc4CN(C)C)ncn3)c2c1 | inactive
COc1c2ccoc2nc2c(OC)c(OC[C@H](O)C(C)(C)O)ccc12 | inactive
COCCn1c(=O)c(-c2ccc(OC)cc2)nc2cnc(N3CCN(C)CC3)nc21 | inactive
CC(=O)OC1CC2C(C)(C)CCC(=O)[C@@]2(C)C2CC[C@@]3(C)C(c4ccoc4)OC(=O)C4OC43[C@]12C (stereo not given in full) | inactive
COc1ccc(-c2nc3cnc(N4CCOCC4)nc3n(CCc3ccccc3)c2=O)cc1 | inactive
O=C(/C=C/c1ccc(O)c(O)c1)OC(Cc1ccc(O)c(O)c1)C(=O)O (stereo not given) | inactive
CN(C)c1ncc2nc(-c3cccc(C#N)c3)c(=O)n(C)c2n1 | inactive
COc1ccccc1CNc1ccnc(-c2ccccc2C(F)(F)F)n1 | 20 µM (active)
C[C@@H](CN(C)C)CN1c2ccccc2CCc2ccccc21 | inactive
COc1cccc(Cn2c(=O)c(-c3ccc(Cl)cc3)nc3cnc(N4CCN(C)CC4)nc32)c1 | inactive
N#Cc1cccc(-c2nccc(NCc3cccnc3)n2)c1 | inactive
N[C@H](C(=O)N[C@@H]1C(=O)N2C(C(=O)O)=C(Cl)CS[C@@H]12)c1ccccc1 | inactive
COc1cccc(-c2ccc3ncnc(N4CCOCC4)c3c2)c1 | inactive
CN(C)C(=O)c1ccc(-c2ccc3ncnc(NCc4cccs4)c3c2)cc1 | inactive
c1cncc(-c2cc(-n3ccnc3)ncn2)c1 | inactive

Compound | Potency
CN(C)C(=O)c1ccc(-c2cncnc2NCc2cccs2)cc1 | inactive
Cn1c(=O)c(-c2cc(F)cc(F)c2)nc2cnc(Nc3ccccc3)nc21 | inactive
COc1ccccc1CNc1cc(-c2ccc(C(=O)N(C)C)cc2)ncn1 | inactive
COCCNc1nc(-c2ccoc2)nc2ccccc12 | inactive
O=c1c(-c2ccc(F)cc2)nc2cncnc2n1Cc1ccccc1 | inactive
c1cncc(-c2nc(-n3ccnc3)c3ccccc3n2)c1 | inactive
CN(C)C(=O)c1ccc(-c2ccc3ncnc(Nc4ccccc4)c3c2)cc1 | inactive
COc1ccccc1-c1cncnc1NCc1cccs1 | inactive
CN1CCN(c2ncc3nc(-c4ccc(Cl)cc4)c(=O)n(C)c3n2)CC1 | inactive
CCNc1ncc2nc(-c3cn(C)c4ccccc34)c(=O)n(Cc3cccs3)c2n1 | inactive
N#CCCn1c(=O)c(CCc2ccccc2)nc2cnc(Nc3ccccc3)nc21 | inactive
COc1ncc2nc(-c3cn(C)c4ccccc34)c(=O)n(C)c2n1 | inactive
O=c1c(-c2cc(F)cc(F)c2)nc2cncnc2n1C1CC1 | inactive
CS(=O)(=O)Nc1cccc(-c2cncnc2NCc2cccnc2)c1 | inactive
CN(C)c1ccc(-c2nc(-n3ccnc3)c3ccccc3n2)cc1 | inactive
CN(C)C(=O)c1ccc(-c2cncnc2NCc2cccnc2)cc1 | inactive
Cc1ccccc1-c1nc(NCc2cccnc2)c2ccccc2n1 | 28.2 µM (active)
O=c1c(-c2ccccc2)nc2cnc(N3CCOCC3)nc2n1C[C@H]1CCCO1 | inactive
CCNc1ncc2nc(CCc3ccccc3)c(=O)n(C[C@H]3CCCO3)c2n1 | inactive
Cc1cnc(CNc2ncnc3ccc(-c4ccccc4CN(C)C)cc23)cn1 | inactive
